Results taken from PubChem BioAssay (NCATS).
Values joined by “and” are separate entries in the source; they are usually repeats but may differ in a detail not shown here. Equal entries are not always repeated. Inconclusive results are not listed. Entries that show only a call come without a potency. Some compounds were tested as several samples or in several runs, with calls that do not always agree. Active and inactive are the calls of the source. Unless noted, calls follow the shape of the dose curve; as a rule, active = well fitted curve in the direction sought with a large enough effect; inconclusive = small, poorly fitted or top-dose-only effect, or another doubt; inactive = no such curve, though single readings can be large; an effect the other way counts as inactive or inconclusive.

Assays:
UISO = assay: qHTS assay to identify novel small-molecules to repurpose for Merkel cell carcinoma treatment (AID 1296009); conditions: MCC and control cell lines, CellTiter-Glo viability, 72 h; series mostly up to 46 µM; also: nearly all actives have a fitted effect of over 60% in size; also: potency is read from the fitted curve at half-maximal effect
Summary of the method: (§1)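 qHTS format: cells treated with library compounds in DMSO across 8 (NPC) or 11 (MIPE) concentrations. Readout after 72 hr at 37 degree celsius was CellTiter-Glo luminescence.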

WaGa = assay: as above; conditions: MCC and control cell lines, CellTiter-Glo viability, 72 h; series mostly up to 46 µM
Summary of the method: as §1

C33A = assay: Primary qHTS to identify gynecologic anti-cancer compounds using libraries of approved drugs and bioactive compounds (AID 1345084); conditions: Gynecologic cancer cell panel viability, ATPlite luminescence, 48 h; series mostly up to 57.5 µM; also: nearly all actives have a fitted effect of over 55% in size; also: potency is read from the fitted curve at half-maximal effect
Summary of the method: (§2)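 Cell viability after 48 h drug treatment, ATPlite luminescence readout; five doses.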

CASKI = assay: as above; conditions: Gynecologic cancer cell panel viability, ATPlite luminescence, 48 h; series mostly up to 57.5 µM
Summary of the method: as §2

Es-2 = assay: as above; conditions: Gynecologic cancer cell panel viability, ATPlite luminescence, 48 h; series mostly up to 57.5 µM
Summary of the method: as §2

HeLa = assay: as above; conditions: Gynecologic cancer cell panel viability, ATPlite luminescence, 48 h; series mostly up to 57.5 µM
Summary of the method: as §2

Hek293T = assay: as above; conditions: Gynecologic cancer cell panel viability, ATPlite luminescence, 48 h, control line for the selectivity index; series mostly up to 57.5 µM
Summary of the method: as §2

JEG-3 = assay: as above; conditions: Gynecologic cancer cell panel viability, ATPlite luminescence, 48 h; series mostly up to 57.5 µM
Summary of the method: as §2

OV90 = assay: as above; conditions: Gynecologic cancer cell panel viability, ATPlite luminescence, 48 h; series mostly up to 57.5 µM
Summary of the method: as §2

PA-1 = assay: as above; conditions: Gynecologic cancer cell panel viability, ATPlite luminescence, 48 h; series mostly up to 57.5 µM
Summary of the method: as §2

SKOV3 = assay: as above; conditions: Gynecologic cancer cell panel viability, ATPlite luminescence, 48 h; series mostly up to 57.5 µM
Summary of the method: as §2

Tov-21-G = assay: as above; conditions: Gynecologic cancer cell panel viability, ATPlite luminescence, 48 h; series mostly up to 57.5 µM
Summary of the method: as §2

Tov112D = assay: as above; conditions: Gynecologic cancer cell panel viability, ATPlite luminescence, 48 h; series mostly up to 57.5 µM
Summary of the method: as §2

[1] = Drug repurposing screens with cells derived from glioblastoma tumor samples (AID 1345199); conditions: GBM patient neurospheres viability, ATP luminescence, 48 h; also: nearly all actives have a fitted effect of over 40% in size; also: potency is read from the fitted curve at half-maximal effect
Summary of the method: (§3)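 Four patient lines of CD133+ GBM neurospheres were screened at several concentrations; hits were retested in those lines plus three slower-growing GBM lines, using 48-hour treatment and ATP-based viability.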

astro = assay: as above; conditions: viability, ATP luminescence, 48 h; series mostly up to 45.9 µM
Summary of the method: as §3

[2] = biological target: Nuclear receptor subfamily 1 group I member 2 (Rattus norvegicus) (UniProt Q9R1A7); assay: qHTS assay for small molecule activators of the rat pregnane X receptor (rPXR) signaling pathway (AID 651751; call rule not given here); conditions: rPXR reporter cells, luciferase (One-Glo), 24 h
[3] = qHTS assay for small molecule activators of the human pregnane X receptor (PXR) signaling pathway (AID 720659; call rule not given here)
CAOV3 = assay: Primary qHTS to identify gynecologic anti-cancer compounds using libraries of approved drugs and bioactive compounds (AID 1345084); conditions: Gynecologic cancer cell panel viability, ATPlite luminescence, 48 h; series mostly up to 57.5 µM; also: nearly all actives have a fitted effect of over 55% in size; also: potency is read from the fitted curve at half-maximal effect
Summary of the method: as §2

[4] = at 45.9 µM (top of the series), tumour line B
[5] = at 45.9 µM (top of the series), tumour line D
[6] = at 46 µM (top of the series), tumour line A
[7] = at 46.1 µM (top of the series), tumour line C

Chain of Nuclear receptor subfamily 1 group I member 2 (Rattus norvegicus) (Q9R1A7 whole entry, looked up): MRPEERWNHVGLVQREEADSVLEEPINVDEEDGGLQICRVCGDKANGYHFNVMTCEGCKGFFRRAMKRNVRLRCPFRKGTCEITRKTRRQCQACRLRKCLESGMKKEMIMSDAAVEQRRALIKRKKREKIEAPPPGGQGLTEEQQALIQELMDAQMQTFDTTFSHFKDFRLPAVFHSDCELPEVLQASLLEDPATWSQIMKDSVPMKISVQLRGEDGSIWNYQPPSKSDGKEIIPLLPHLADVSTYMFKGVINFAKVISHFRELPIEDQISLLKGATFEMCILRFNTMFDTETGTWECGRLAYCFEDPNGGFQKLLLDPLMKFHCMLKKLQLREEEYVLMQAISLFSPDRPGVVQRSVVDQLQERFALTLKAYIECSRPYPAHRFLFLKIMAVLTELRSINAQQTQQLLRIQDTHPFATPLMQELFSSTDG

Question: For NC(=O)NO, which Potency (UISO) is on record?
Answer: inactive and 4.69 µM (active)

Question: And the Potency (WaGa)?
Answer: inactive

Question: What about the Potency (C33A) of the same compound?
Answer: inactive

Question: And the Potency (CASKI)?
Answer: inactive

Question: And the Potency (Es-2)?
Answer: inactive

Question: And the Potency (HeLa)?
Answer: inactive

Question: And the Potency (Hek293T)?
Answer: inactive

Question: And the Potency (JEG-3)?
Answer: inactive

Question: What about the Potency (OV90) of the same compound?
Answer: inactive

Question: And the Potency (PA-1)?
Answer: inactive

Question: What about the Potency (SKOV3) of the same compound?
Answer: inactive

Question: What about the Potency (Tov-21-G) of the same compound?
Answer: inactive

Question: What about the Potency (Tov112D) of the same compound?
Answer: inactive

Question: What about the activity, negative = cell killing [1, 4] of the same compound?
Answer: -13.8% (inactive)

Question: And the activity, negative = cell killing [1, 5]?
Answer: -5.79% (inactive)

Question: What about the activity, negative = cell killing [1, 6] of the same compound?
Answer: -19.1% (inactive)

Question: What about the activity, negative = cell killing [1, 7] of the same compound?
Answer: -11.2% (inactive)

Question: What about the Potency (astro) of the same compound?
Answer: inactive

Question: With Cn1c(=O)c2c(ncn2C)n(C)c1=O as the compound, how does the Potency (UISO) read?
Answer: inactive

Question: And the Potency (WaGa)?
Answer: inactive

Question: And the Potency (C33A)?
Answer: inactive

Question: And the Potency (CASKI)?
Answer: inactive

Question: What about the Potency (Es-2) of the same compound?
Answer: inactive

Question: What about the Potency (HeLa) of the same compound?
Answer: inactive

Question: What about the Potency (Hek293T) of the same compound?
Answer: inactive

Question: What about the Potency (JEG-3) of the same compound?
Answer: inactive

Question: What about the Potency (OV90) of the same compound?
Answer: inactive

Question: And the Potency (PA-1)?
Answer: inactive

Question: And the Potency (SKOV3)?
Answer: inactive

Question: What about the Potency (Tov-21-G) of the same compound?
Answer: inactive

Question: What about the Potency (Tov112D) of the same compound?
Answer: inactive

Question: And the activity, negative = cell killing [1, 4]?
Answer: -15% (inactive)

Question: And the activity, negative = cell killing [1, 5]?
Answer: -11.6% (inactive)

Question: And the activity, negative = cell killing [1, 6]?
Answer: -31.4% (inactive)

Question: And the activity, negative = cell killing [1, 7]?
Answer: -0.268% (inactive)

Question: And the Potency (astro)?
Answer: inactive

Question: And the max response [2]?
Answer: 0.943% (inactive) and 1.54% (inactive)

Question: And the outcome [3]?
Answer: inactive

Question: What does the source list for CS(=O)(=O)CCNCc1ccc(-c2ccc3ncnc(Nc4ccc(OCc5cccc(F)c5)c(Cl)c4)c3c2)o1?
Answer: Potency (UISO): inactive; Potency (WaGa): inactive and 16.8 µM (active); Potency (C33A): inactive; Potency (CASKI): inactive; Potency (Es-2): inactive; Potency (HeLa): inactive; Potency (Hek293T): inactive; Potency (JEG-3): inactive; Potency (OV90): inactive; Potency (PA-1): inactive; Potency (SKOV3): inactive; Potency (Tov-21-G): inactive; Potency (Tov112D): inactive; activity, negative = cell killing [1, 4]: -6.77% (inactive); activity, negative = cell killing [1, 5]: -7.21% (inactive); activity, negative = cell killing [1, 7]: -22.4% (inactive)

Question: Which results are given for O=C(c1ccc(OCCN2CCCCC2)cc1)c1c(-c2ccc(O)cc2)sc2cc(O)ccc12?
Answer: Potency (UISO): inactive; Potency (WaGa): inactive; Potency (C33A): inactive; Potency (CAOV3): inactive; Potency (CASKI): inactive; Potency (Es-2): inactive; Potency (HeLa): inactive; Potency (Hek293T): inactive; Potency (JEG-3): inactive; Potency (OV90): inactive; Potency (Tov-21-G): inactive; Potency (Tov112D): inactive; Potency (astro): 17.8 µM (active)

Question: For CC(C)(C)C(=O)Oc1ccc(S(=O)(=O)Nc2ccccc2C(=O)NCC(=O)O)cc1, which Potency (UISO) is on record?
Answer: inactive

Question: And the Potency (WaGa)?
Answer: inactive

Question: What about the Potency (C33A) of the same compound?
Answer: inactive

Question: And the Potency (CAOV3)?
Answer: inactive

Question: What about the Potency (CASKI) of the same compound?
Answer: inactive

Question: What about the Potency (Es-2) of the same compound?
Answer: inactive

Question: And the Potency (HeLa)?
Answer: inactive

Question: What about the Potency (Hek293T) of the same compound?
Answer: inactive

Question: And the Potency (JEG-3)?
Answer: inactive

Question: And the Potency (OV90)?
Answer: inactive

Question: What about the Potency (PA-1) of the same compound?
Answer: inactive

Question: What about the Potency (Tov-21-G) of the same compound?
Answer: inactive

Question: What about the Potency (Tov112D) of the same compound?
Answer: inactive

Question: And the activity, negative = cell killing [1, 4]?
Answer: -13.7% (inactive)

Question: And the activity, negative = cell killing [1, 5]?
Answer: -10.4% (inactive)

Question: What about the activity, negative = cell killing [1, 6] of the same compound?
Answer: -15.5% (inactive)

Question: What about the activity, negative = cell killing [1, 7] of the same compound?
Answer: -13.4% (inactive)

Question: What about the Potency (astro) of the same compound?
Answer: inactive

Question: Which Potency (UISO) does the source give for O=C1N(c2ccccc2)c2ccccc2C1(Cc1ccncc1)Cc1ccncc1 here?
Answer: inactive

Question: And the Potency (WaGa)?
Answer: inactive

Question: And the Potency (C33A)?
Answer: inactive

Question: And the Potency (CAOV3)?
Answer: inactive

Question: And the Potency (Es-2)?
Answer: 1 µM (active)

Question: What about the Potency (HeLa) of the same compound?
Answer: inactive

Question: And the Potency (Hek293T)?
Answer: inactive

Question: What about the Potency (JEG-3) of the same compound?
Answer: inactive

Question: What about the Potency (OV90) of the same compound?
Answer: inactive

Question: What about the Potency (PA-1) of the same compound?
Answer: inactive

Question: What about the Potency (SKOV3) of the same compound?
Answer: inactive

Question: What about the Potency (Tov-21-G) of the same compound?
Answer: inactive

Question: What about the Potency (Tov112D) of the same compound?
Answer: inactive

Question: What about the activity, negative = cell killing [1, 4] of the same compound?
Answer: -5.15% (inactive)

Question: And the activity, negative = cell killing [1, 5]?
Answer: -2.7% (inactive)

Question: And the activity, negative = cell killing [1, 7]?
Answer: -22.5% (inactive)

Question: What about the Potency (astro) of the same compound?
Answer: inactive

Question: Which Potency (UISO) does the source give for CN(C)C(=N)N=C(N)N here?
Answer: inactive

Question: And the Potency (WaGa)?
Answer: inactive

Question: And the Potency (C33A)?
Answer: inactive

Question: What about the Potency (CAOV3) of the same compound?
Answer: inactive

Question: And the Potency (CASKI)?
Answer: inactive

Question: What about the Potency (Es-2) of the same compound?
Answer: inactive

Question: And the Potency (HeLa)?
Answer: inactive

Question: And the Potency (Hek293T)?
Answer: inactive

Question: What about the Potency (JEG-3) of the same compound?
Answer: inactive

Question: What about the Potency (OV90) of the same compound?
Answer: inactive

Question: And the Potency (PA-1)?
Answer: inactive

Question: What about the Potency (SKOV3) of the same compound?
Answer: inactive

Question: And the Potency (Tov-21-G)?
Answer: inactive

Question: And the Potency (Tov112D)?
Answer: inactive

Question: And the activity, negative = cell killing ([1]; at 20 µM (top of the series), tumour line C)?
Answer: -29.3% (inactive)

Question: What about the activity, negative = cell killing ([1]; at 21.2 µM (top of the series), tumour line B) of the same compound?
Answer: -4.74% (inactive)

Question: What about the activity, negative = cell killing ([1]; at 21.2 µM (top of the series), tumour line D) of the same compound?
Answer: -25.1% (inactive)

Question: And the activity, negative = cell killing ([1]; at 21.3 µM (top of the series), tumour line A)?
Answer: -0.697% (inactive)
